The nature of experiment [1]: ATG_TAL_CIS: Attagene CIS-FACTORIAL HepG2 Assay for human TAL Basal Promoter (AID 2282966; active = hit-call score of the fitted dose curve at least 0.9, where 1 is the maximum; inactive = score below 0.9;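 note: background control endpoint measuring basal TAL promoter reporter mRNA not a specific factor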). The settings on record: HepG2 Attagene cis-factorial TAL promoter reporter; actives raise or lower the signal. In short, it runs like this:
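Endogenous transcription-factor activity is sensed in HepG2 cells through transfected cis-promoter reporter constructs. After 24 h dosing, reporter transcripts are quantified by RT-PCR and capillary electrophoresis. Gain or loss of signal is fitted relative to DMSO.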

Experiment [2] can be described thus: ATG_TGFb_CIS: Attagene CIS-FACTORIAL HepG2 Assay for human Transforming Growth Factor (TGF) (AID 2282967; active = hit-call score of the fitted dose curve at least 0.9, where 1 is the maximum; inactive = score below 0.9). The settings on record: HepG2 Attagene CIS TGFb reporter, mRNA transcription; actives raise or lower the signal. In short, it runs like this:
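Transient MRTU transfection of HepG2 (FuGene 6). Dose 24 h. TriZol RNA, oligo(dT) RT, PCR, 6-FAM primer extension, HpaI cut, CE. Bidirectional fit, DMSO = baseline.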

A short description of experiment [3]: ATG_VDRE_CIS: Attagene CIS-FACTORIAL HepG2 Assay for human Vitamin D Receptor Element (VDRE) (AID 2282968; active = hit-call score of the fitted dose curve at least 0.9, where 1 is the maximum; inactive = score below 0.9). The settings on record: HepG2 VDRE cis-reporter transcription, actives raise or lower the signal. In short, it runs like this:
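Compounds were applied for 24 h to HepG2 cells transfected with promoter-regulated reporter units. Total RNA was reverse-transcribed, and reporter amplicons were fluorescently labelled and sized by capillary electrophoresis.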

Experiment [4] deals with Nuclear receptor subfamily 1 group I member 3 (Homo sapiens) (UniProt Q14994). Nature of the experiment: ATG_CAR_TRANS: Attagene TRANS-FACTORIAL HepG2 Assay for human Constitutive Androstane Receptor (CAR) (AID 2282969).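 Note: activators raise reporter mRNA above DMSO so AC50 marks induction.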 The settings on record: HepG2 Attagene TRANS-FACTORIAL CAR reporter. In short, it runs like this:
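Transiently transfected HepG2, multiplex TRANS reporters (CAR-Gal4 chimera driving GAL4-UAS reporter). 24 h dosing. Readout: reporter transcript by RT-PCR + capillary electrophoresis, fluorescence intensity; positive direction vs DMSO.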

Experiment [5] deals with X-box-binding protein 1 (Homo sapiens) (UniProt P17861). Nature of the experiment: ATG_Xbp1_CIS: Attagene CIS-FACTORIAL HepG2 Assay for human X-box Binding Protein 1 (XBP1) (AID 2282972; active = hit-call score of the fitted dose curve at least 0.9, where 1 is the maximum; inactive = score below 0.9). The settings on record: HepG2 XBP1 cis-element reporter, Attagene multiplex; actives raise or lower the signal. In short, it runs like this:
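Human hepatoma HepG2, cis-element reporter system, 24 h treatment; mRNA quantified by RT-PCR/CE fluorescence; fit relative to DMSO.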

A short description of experiment [6]: ATG_M_19_TRANS: Attagene TRANS-FACTORIAL HepG2 Assay for M19 Transcription Factor (Internal Marker) (AID 2282974). The settings on record: HepG2 Attagene TRANS-FACTORIAL M19 internal marker reporter. In short, it runs like this:
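Transfected HepG2 (GAL4-UAS MRTUs), 24 h compound, TriZol RNA, DNase-treated RT, reporter PCR, FAM label, HpaI digest, CE fluorescence; gain vs DMSO.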

The target of experiment [7] is Oxysterols receptor LXR-beta (Homo sapiens) (UniProt P55055). Put plainly: ATG_LXRb_TRANS: Attagene TRANS-FACTORIAL HepG2 Assay for human Liver X Receptor beta (LXRb) (AID 2282981). The settings on record: HepG2 Attagene TRANS GAL4-LXRb reporter, mRNA. In short, it runs like this: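 Multiplexed reporter assay, HepG2, 24 h dosing. Fluorescence of labelled RT-PCR products after capillary electrophoresis gives transcript level; positive fitting direction relative to DMSO.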
Chain of Oxysterols receptor LXR-beta (Homo sapiens) (P55055 whole entry, looked up, the tested form may be a part): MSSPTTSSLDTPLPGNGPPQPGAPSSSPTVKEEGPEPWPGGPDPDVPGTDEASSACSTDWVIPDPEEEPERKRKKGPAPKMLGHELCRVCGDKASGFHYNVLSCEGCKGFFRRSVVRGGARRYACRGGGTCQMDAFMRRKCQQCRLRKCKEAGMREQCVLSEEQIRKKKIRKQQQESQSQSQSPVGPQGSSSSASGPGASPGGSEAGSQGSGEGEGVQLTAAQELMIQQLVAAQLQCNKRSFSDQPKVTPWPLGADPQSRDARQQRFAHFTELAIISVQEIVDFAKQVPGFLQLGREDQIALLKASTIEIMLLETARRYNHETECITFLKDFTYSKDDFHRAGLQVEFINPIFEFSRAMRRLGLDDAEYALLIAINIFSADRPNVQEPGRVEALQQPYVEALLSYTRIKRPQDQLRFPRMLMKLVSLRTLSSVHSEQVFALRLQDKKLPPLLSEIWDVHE

Experiment [8] in a line: ATG_M_06_TRANS: Attagene TRANS-FACTORIAL HepG2 Assay for M06 Transcription Factor (Internal Marker) (AID 2282983). The settings on record: HepG2 Attagene TRANS M06 internal marker reporter. In short, it runs like this: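 Human liver HepG2 cells bearing transiently transfected chimeric NR-GAL4 reporter units were treated with chemicals for 24 h. Total RNA was reverse-transcribed, reporter sequences amplified and labelled, then quantified by capillary electrophoresis. Activity was fitted upward relative to DMSO.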

Experiment [9] is described as follows: ATG_M_32_TRANS: Attagene TRANS-FACTORIAL HepG2 Assay for M32 Transcription Factor (Internal Marker) (AID 2282984).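 Note: transcript level of a background control reporter unit measured by RT-PCR and capillary electrophoresis.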 The settings on record: HepG2 Attagene TRANS M32 internal marker reporter. In short, it runs like this: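 Internal-marker readout from a multiplexed transcription reporter panel. HepG2 cells were transfected with GAL4-UAS reporter units, treated 24 hours, and reporter transcript levels determined by fluorescence after RT-PCR and capillary separation.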

Experiment [10] addresses Nuclear receptor subfamily 4 group A member 2 (Homo sapiens) (UniProt P43354). Nature of the experiment: ATG_NURR1_TRANS: Attagene TRANS-FACTORIAL HepG2 Assay for human Nuclear Receptor Related Protein 1 (NURR1) (AID 2282985). The settings on record: HepG2 Attagene TRANS reporter, mRNA readout. In short, it runs like this: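 Endpoint: reporter mRNA increase relative to DMSO. HepG2 cells transfected with reporter units, treated 24 h; RNA processed by RT-PCR, labelling, HpaI digestion and capillary electrophoresis.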

In experiment [11] the target is Transcriptional activator Myb (Homo sapiens) (UniProt P10242). Nature of the experiment: ATG_Myb_CIS: Attagene CIS-FACTORIAL HepG2 Assay for human Myeloblastosis (Myb) Proto-Oncogene Transcription Factor (AID 2282986; active = hit-call score of the fitted dose curve at least 0.9, where 1 is the maximum; inactive = score below 0.9). The settings on record: HepG2 Attagene CIS-FACTORIAL Myb reporter transcription; actives raise or lower the signal. In short, it runs like this:
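After 24 h of compound dosing, total RNA from transfected HepG2 cells is reverse-transcribed and the reporter sequences amplified, labeled and separated by capillary electrophoresis. Values come from bidirectional fitting against DMSO.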

The target in experiment [12] is Nuclear respiratory factor 1 (Homo sapiens) (UniProt Q16656). Nature of the experiment: ATG_NRF1_CIS: Attagene CIS-FACTORIAL HepG2 Assay for human Nuclear Respiratory Factor 1 (NRF1) Orphan Gene (AID 2282987; active = hit-call score of the fitted dose curve at least 0.9, where 1 is the maximum; inactive = score below 0.9). The settings on record: HepG2 NRF1 cis-element reporter, Attagene multiplex; actives raise or lower the signal. In short, it runs like this:
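Measured: fluorescent reporter-specific RT-PCR products from transfected HepG2 cells, separated by capillary electrophoresis. Exposure lasted 24 h. Analysis used bidirectional curve fitting with DMSO as negative control.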

Experiment [13] has as its target Bile acid receptor (Homo sapiens) (UniProt Q96RI1). Nature of the experiment: ATG_FXR_TRANS: Attagene TRANS-FACTORIAL HepG2 Assay for Farnesoid X Receptor (FXR) (AID 2282979).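 Note: hits raise reporter mRNA above DMSO so AC50 marks FXR activation.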 The settings on record: HepG2 Attagene TRANS FXR-GAL4 reporter transcription. In short, it runs like this:
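Chimeric FXR-GAL4 activity in transiently transfected human HepG2 liver cells is scored as induction of reporter mRNA after 24 h of dosing. Detection uses RT-PCR with fluorescent labelling and capillary electrophoresis, with DMSO serving as baseline.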

Experiment [14] addresses Oxysterols receptor LXR-alpha (Homo sapiens) (UniProt Q13133). Put plainly: ATG_LXRa_TRANS: Attagene TRANS-FACTORIAL HepG2 Assay for human Liver X Receptor alpha (LXRa) (AID 2282980). The settings on record: HepG2 Attagene TRANS reporter, LXRa transactivation. In short, it runs like this: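 Transient HepG2 transfectants, 24 h dosing, RT-PCR/CE mRNA reporter quantitation; gain-of-signal vs DMSO.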

The target of experiment [15] is Hepatocyte nuclear factor 4-alpha (Homo sapiens) (UniProt P41235). Put plainly: ATG_HNF4a_TRANS: Attagene TRANS-FACTORIAL HepG2 Assay for human Hepatocyte Nuclear Factor 4 alpha (HNF4a) (AID 2282982). The settings on record: HepG2 HNF4a transactivation reporter, mRNA readout. In short, it runs like this: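 Endpoint reflects transcriptional activation of a GAL4-UAS reporter by an HNF4a-GAL4 chimera in transfected HepG2 cells, 24 h post-dosing. Fluorescence from RT-PCR products separated by capillary electrophoresis; DMSO baseline.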
Chain of Hepatocyte nuclear factor 4-alpha (Homo sapiens) (P41235 whole entry, looked up, the tested form may be a part): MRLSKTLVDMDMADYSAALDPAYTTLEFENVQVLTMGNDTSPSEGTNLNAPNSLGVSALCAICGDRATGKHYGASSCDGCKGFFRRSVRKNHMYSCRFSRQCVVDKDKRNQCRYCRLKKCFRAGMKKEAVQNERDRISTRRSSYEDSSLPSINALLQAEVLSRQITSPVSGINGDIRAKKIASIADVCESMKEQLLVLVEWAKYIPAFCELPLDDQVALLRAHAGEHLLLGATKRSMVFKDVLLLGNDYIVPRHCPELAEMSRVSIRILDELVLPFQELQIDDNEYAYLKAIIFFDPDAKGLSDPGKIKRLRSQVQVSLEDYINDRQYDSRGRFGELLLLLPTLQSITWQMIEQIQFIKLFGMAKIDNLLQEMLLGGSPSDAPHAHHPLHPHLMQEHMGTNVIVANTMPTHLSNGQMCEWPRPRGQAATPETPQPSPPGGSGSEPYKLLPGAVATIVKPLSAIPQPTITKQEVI

For experiment [16], the target named is Estrogen receptor (Homo sapiens) (UniProt P03372). Put plainly: ATG_ERa_TRANS: Attagene TRANS-FACTORIAL HepG2 Assay for human Estrogen Receptor alpha (ERa) (AID 2282970). The settings on record: HepG2 Attagene TRANS ERa GAL4 reporter, mRNA. In short, it runs like this: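 Transfected HepG2 cells carrying GAL4-UAS-driven reporter units were dosed for 24 hours. Total RNA was reverse-transcribed, reporter sequences PCR-amplified, FAM-labelled, HpaI-digested and resolved by capillary electrophoresis. Increases over DMSO control defined activity.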

In experiment [17] the target is Glucocorticoid receptor (Homo sapiens) (UniProt P04150). Nature of the experiment: ATG_GR_TRANS: Attagene TRANS-FACTORIAL HepG2 Assay for human Glucocorticoid Receptor (GR) (AID 2282978).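 Note: activators score as hits since higher reporter transcript over DMSO is fitted.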 The settings on record: HepG2 Attagene TRANS GR reporter, mRNA transcription. In short, it runs like this:
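After 24 h incubation with test chemical, transfected HepG2 cells were lysed for RNA; reporter cDNA was amplified, FAM-labelled, HpaI-digested and sized on a capillary analyser. Signal gain relative to DMSO was scored.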

For experiment [18], the target named is Steroid hormone receptor ERR1 (Homo sapiens) (UniProt P11474). Put plainly: ATG_ERRa_TRANS: Attagene TRANS-FACTORIAL HepG2 Assay for human Estrogen-Related Receptor alpha (ERRa) (AID 2282971). The settings on record: HepG2 Attagene TRANS reporter, ERRa transactivation. In short, it runs like this: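 HepG2 cells were transiently transfected with multiple GAL4-UAS reporter units, then dosed with compound for 24 h. Total RNA was reverse-transcribed, reporter cDNA PCR-amplified and fluorescently labelled, and fragments resolved by capillary electrophoresis; induction was compared with DMSO.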

Results filed as inconclusive are left out. Active and inactive are the calls of the source. Rule for the calls, unless noted: active = hit-call score of the fitted dose curve at least 0.9, where 1 is the maximum; inconclusive = response in the unintended direction; inactive = score below 0.9.

A word on the AC50: it is the concentration at which the activity in the assay is half-maximal.

Chain of Nuclear respiratory factor 1 (Homo sapiens) (Q16656 whole entry, looked up): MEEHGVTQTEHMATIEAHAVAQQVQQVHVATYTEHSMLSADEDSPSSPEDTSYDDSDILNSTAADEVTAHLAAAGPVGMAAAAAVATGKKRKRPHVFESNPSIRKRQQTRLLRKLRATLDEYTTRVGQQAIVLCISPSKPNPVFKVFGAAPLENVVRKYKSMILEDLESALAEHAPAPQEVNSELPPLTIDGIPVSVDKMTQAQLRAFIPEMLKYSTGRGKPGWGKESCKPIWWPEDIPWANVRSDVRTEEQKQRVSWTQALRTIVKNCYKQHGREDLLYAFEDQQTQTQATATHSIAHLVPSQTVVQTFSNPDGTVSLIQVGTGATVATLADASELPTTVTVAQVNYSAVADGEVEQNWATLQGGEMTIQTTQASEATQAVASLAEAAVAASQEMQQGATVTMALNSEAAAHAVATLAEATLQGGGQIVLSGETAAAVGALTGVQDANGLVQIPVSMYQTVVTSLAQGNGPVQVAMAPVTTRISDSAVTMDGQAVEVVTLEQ
Chain of X-box-binding protein 1 (Homo sapiens) (P17861 whole entry, looked up): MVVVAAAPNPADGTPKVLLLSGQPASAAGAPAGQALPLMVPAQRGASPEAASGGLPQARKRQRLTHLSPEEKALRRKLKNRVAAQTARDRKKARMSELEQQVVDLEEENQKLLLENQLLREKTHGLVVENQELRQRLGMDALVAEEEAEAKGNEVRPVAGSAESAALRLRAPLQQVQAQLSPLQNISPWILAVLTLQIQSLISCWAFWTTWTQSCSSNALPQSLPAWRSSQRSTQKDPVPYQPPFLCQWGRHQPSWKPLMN
Chain of Nuclear receptor subfamily 1 group I member 3 (Homo sapiens) (Q14994 whole entry, looked up, the tested form may be a part): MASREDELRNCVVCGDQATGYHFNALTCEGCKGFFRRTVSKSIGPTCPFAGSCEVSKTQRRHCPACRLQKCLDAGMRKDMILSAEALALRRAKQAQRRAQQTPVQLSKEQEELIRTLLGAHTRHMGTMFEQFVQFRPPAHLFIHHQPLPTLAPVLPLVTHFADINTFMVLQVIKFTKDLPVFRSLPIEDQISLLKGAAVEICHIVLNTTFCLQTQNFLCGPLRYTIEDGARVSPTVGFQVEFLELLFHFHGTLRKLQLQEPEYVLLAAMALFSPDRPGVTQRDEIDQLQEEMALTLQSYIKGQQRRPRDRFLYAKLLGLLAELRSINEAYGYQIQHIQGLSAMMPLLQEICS
Chain of Transcriptional activator Myb (Homo sapiens) (P10242 whole entry, looked up): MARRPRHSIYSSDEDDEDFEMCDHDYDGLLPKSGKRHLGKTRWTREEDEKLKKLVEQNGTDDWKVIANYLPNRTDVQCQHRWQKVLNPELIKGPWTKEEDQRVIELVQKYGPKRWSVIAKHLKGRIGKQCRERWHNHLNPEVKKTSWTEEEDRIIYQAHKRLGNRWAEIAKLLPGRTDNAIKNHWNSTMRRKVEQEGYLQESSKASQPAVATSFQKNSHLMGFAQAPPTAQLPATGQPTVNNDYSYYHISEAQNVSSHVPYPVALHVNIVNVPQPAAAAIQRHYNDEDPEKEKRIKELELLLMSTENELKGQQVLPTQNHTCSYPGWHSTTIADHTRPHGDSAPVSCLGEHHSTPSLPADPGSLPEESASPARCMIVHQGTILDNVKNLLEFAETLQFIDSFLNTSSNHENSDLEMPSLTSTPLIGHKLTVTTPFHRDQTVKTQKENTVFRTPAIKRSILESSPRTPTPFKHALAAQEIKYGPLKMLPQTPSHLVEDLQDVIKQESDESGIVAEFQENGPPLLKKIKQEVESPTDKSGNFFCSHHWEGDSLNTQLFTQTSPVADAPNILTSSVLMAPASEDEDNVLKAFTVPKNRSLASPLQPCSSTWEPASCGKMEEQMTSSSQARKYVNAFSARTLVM
Chain of Oxysterols receptor LXR-alpha (Homo sapiens) (Q13133 whole entry, looked up): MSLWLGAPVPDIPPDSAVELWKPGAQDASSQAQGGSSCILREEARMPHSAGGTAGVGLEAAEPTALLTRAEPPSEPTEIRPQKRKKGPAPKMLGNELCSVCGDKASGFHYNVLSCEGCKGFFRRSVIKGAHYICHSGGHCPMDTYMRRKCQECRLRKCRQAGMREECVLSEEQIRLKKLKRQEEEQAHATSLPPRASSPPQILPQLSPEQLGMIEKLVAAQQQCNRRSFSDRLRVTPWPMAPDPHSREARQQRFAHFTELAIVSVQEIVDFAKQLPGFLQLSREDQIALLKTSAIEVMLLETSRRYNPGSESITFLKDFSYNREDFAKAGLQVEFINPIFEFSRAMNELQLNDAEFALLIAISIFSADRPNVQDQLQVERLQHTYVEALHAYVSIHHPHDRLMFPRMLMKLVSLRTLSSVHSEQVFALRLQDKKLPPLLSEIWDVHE
Chain of Nuclear receptor subfamily 4 group A member 2 (Homo sapiens) (P43354 whole entry, looked up): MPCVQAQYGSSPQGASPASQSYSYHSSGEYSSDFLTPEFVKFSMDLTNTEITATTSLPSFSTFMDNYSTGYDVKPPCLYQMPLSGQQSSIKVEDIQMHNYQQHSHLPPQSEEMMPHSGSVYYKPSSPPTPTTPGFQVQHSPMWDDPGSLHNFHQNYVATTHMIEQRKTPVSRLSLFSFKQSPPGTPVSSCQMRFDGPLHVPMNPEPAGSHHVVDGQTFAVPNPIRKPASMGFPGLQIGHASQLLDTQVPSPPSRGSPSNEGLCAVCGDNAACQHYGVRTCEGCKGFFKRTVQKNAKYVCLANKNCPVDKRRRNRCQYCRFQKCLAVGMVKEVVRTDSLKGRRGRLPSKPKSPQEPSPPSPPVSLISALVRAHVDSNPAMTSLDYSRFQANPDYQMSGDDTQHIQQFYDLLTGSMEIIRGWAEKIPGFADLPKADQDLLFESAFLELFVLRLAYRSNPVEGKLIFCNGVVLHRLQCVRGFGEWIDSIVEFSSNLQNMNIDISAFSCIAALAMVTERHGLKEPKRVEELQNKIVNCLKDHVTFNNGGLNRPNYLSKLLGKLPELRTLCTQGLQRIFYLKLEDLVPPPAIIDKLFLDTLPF
Chain of Glucocorticoid receptor (Homo sapiens) (P04150 whole entry, looked up): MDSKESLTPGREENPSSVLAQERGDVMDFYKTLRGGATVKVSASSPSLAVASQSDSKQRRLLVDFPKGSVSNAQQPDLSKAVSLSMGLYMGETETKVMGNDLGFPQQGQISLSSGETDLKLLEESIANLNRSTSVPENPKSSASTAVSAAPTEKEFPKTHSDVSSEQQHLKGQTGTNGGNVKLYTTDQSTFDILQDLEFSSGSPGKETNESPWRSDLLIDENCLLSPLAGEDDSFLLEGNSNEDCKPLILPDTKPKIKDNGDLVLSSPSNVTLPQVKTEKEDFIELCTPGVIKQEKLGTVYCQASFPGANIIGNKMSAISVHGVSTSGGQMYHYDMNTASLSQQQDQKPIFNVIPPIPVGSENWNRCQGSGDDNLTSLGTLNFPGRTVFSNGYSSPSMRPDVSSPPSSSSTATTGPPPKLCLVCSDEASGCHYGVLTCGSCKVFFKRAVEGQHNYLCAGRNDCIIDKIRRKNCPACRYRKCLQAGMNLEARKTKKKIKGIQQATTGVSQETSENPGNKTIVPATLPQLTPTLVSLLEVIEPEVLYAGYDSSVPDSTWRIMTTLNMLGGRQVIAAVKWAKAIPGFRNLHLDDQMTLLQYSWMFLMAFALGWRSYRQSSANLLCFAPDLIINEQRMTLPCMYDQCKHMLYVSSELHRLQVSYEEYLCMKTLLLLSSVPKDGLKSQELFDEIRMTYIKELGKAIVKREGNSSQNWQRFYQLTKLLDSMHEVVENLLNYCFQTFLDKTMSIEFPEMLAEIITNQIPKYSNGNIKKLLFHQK
Chain of Bile acid receptor (Homo sapiens) (Q96RI1 whole entry, looked up, the tested form may be a part): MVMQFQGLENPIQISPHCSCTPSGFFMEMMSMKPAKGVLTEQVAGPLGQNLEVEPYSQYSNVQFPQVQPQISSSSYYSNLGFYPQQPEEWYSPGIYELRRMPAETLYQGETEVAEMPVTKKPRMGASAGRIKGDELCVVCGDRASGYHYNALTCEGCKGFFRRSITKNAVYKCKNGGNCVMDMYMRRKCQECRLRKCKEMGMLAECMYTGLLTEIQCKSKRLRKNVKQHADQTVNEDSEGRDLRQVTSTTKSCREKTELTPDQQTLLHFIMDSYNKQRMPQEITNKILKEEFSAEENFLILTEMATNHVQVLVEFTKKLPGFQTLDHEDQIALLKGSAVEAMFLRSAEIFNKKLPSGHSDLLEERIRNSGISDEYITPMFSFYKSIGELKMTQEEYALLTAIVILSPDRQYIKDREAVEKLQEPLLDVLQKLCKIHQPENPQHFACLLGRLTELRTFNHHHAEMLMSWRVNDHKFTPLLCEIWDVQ

For `Cc1ccc(C(C)(C)C)cc1`, the compound was called inactive in [1], in [2], in experiment [3], in [4], in experiment [5] and in [6]. For the same compound, the result in experiment [7], in experiment [8], in experiment [9], in experiment [10], in experiment [11] and in experiment [12] was inactive.

Turning to `O=c1n(CCO)c(=O)n(CCO)c(=O)n1CCO`, the call in experiment [1], in experiment [2], in [3], in [4], in [5] and in experiment [6] was inactive. The call in experiment [13], in [14], in [15], in experiment [9], in [11] and in experiment [12] was inactive.

On to `O=c1c2ccccc2nnn1CCl`, for which the result in experiment [1], in experiment [2], in experiment [3], in experiment [4], in experiment [16] and in experiment [5] was inactive. Moreover, the result in experiment [7], in experiment [15], in experiment [8], in experiment [9], in [11] and in experiment [12] was inactive.

Turning to `C=C(C)c1cccc(C(C)(C)N=C=O)c1`, the compound was classed as inactive in [1], in experiment [2], in [4], in [5], in [6] and in [17]. Further, the compound was called inactive in experiment [14], in experiment [7], in [15], in experiment [8], in experiment [9] and in experiment [11]. Besides, the result in [12] was inactive. Further, in experiment [3], the AC50 was 377 nM (active).

On to `CCC(C)(C)C1CCCCC1OC(C)=O` (stereo unspecified), for which the compound was called inactive in experiment [1], in [2], in [3], in experiment [4], in experiment [18] and in experiment [5]. The compound was classed as inactive in [8], in experiment [9], in [10], in experiment [11] and in [12].

Source of the values: PubChem BioAssay (EPA / NIEHS).
